Source: PubChem BioAssay
Only some compounds are listed: those with a hit (about 6% of all), similar ones and a draw of the others.
Tau fluor counter: counter-screen for tau fibril formation inhibitors; Potency, µM (top dose mostly 57.7 µM), for the others: at the top dose activity change, negative = decrease; 280,000 compounds, 0.93% hits; tau K18 P301L Alexa594 fluorescence, heparin fibrillization; also: nearly all actives have a fitted effect of over 55% in size
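Human tau K18 P301L (15 uM unlabeled, 0.24 uM Alexa 594-labeled) in 100 mM sodium acetate pH 7 with 20 uM heparin, 6 hr at 37 C. ThT 30 uM added, 1 hr ambient; Alexa 594 FP and total fluorescence read at 555/632 nm.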
Tau fibril FP: inhibitors of human tau fibril formation. P10636. K18 P301L tau heparin fibrillization, Alexa594 FP, 6 h. Potency, µM (series often up to 57.7 µM), inactives show at the highest dose activity, negative = inhibition, usual class: inhibitors. 280,000 compounds, 0.39% hits. AID 1468; also: nearly all actives have a fitted effect of over 55% in size
Target sequence (P10636 561-689 P618L limits assumed): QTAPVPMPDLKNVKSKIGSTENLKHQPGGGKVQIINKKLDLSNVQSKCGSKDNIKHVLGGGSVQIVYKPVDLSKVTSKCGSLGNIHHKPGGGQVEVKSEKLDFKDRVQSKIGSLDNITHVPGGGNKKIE
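Human K18 P301L fragment (15 uM unlabeled plus 0.24 uM Alexa 594-labeled) in 100 mM sodium acetate pH 7 with compound, aggregation induced by 20 uM heparin for 6 hr at 37 C. ThT (30 uM) added for 1 hr, then Alexa 594 FP read.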
Sfp inh: inhibitors of Bacillus subtilis Sfp phosphopantetheinyl transferase. Q9F4F7. Biochemical Sfp PPTase activity, qHTS. Potency, µM, for the others: largest response in the series, negative = inhibition, usual class: inhibitors. 310,000 compounds, 3.5% hits;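 also: the enzyme is Sfp with the accession as filed and its product quenches rhodamine fluorescence; 0% = enzyme reaction without inhibitor and -100% = no enzyme wells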
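After 15 min at room temperature with compound, 15 nM Sfp received 5 uM rhodamine-CoA plus 12.5 uM BHQ-2-ybbR (50 mM Hepes pH 7.6, 10 mM MgCl2). Rate came from the fluorescence difference over 30 min, ex 525/em 598 nm.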
PLK1 PBD inh: blocks phosphopeptide binding to human PLK1 polo-box domain; P53350; Plk1 PBD binding of FITC phosphopeptide, fluorescence polarization; Potency, µM, for the others: max response, negative = inhibition, usual class: inhibitors; 360,000 compounds, 2.8% hits; AID 720504; also: series mostly up to about 57 µM; nearly all actives have a fitted effect of over 65% in size
Tau ThT inhib: blocks human tau fibril formation measured by thioflavin T; Potency, µM (highest dose often 57.4 µM), for inactives: at the highest dose activity, negative = inhibition, actives largely listed as inhibitors; 270,000 compounds, 2.1% hits; recombinant tau K18 P301L, heparin-induced fibrillization, ThT fluorescence; P10636; also: nearly all actives have a fitted effect of over 55% in size
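Fibril formation assay: tau K18 P301L at 15 uM with trace Alexa 594 label, heparin inducer 20 uM, pH 7 sodium acetate buffer, 37 C for 6 hr; endpoint ThT signal.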
VDR inhibitor: vitamin D3 receptor (human) inhibition | P11473 | VDR-SRC2-3 peptide fluorescence polarization, 2 h | Potency, µM, for the others: max response, negative = inhibition, most hits filed as inhibitors | 400,000 compounds, 0.93% hits | AID 504847
Target sequence (P11473 whole entry, looked up): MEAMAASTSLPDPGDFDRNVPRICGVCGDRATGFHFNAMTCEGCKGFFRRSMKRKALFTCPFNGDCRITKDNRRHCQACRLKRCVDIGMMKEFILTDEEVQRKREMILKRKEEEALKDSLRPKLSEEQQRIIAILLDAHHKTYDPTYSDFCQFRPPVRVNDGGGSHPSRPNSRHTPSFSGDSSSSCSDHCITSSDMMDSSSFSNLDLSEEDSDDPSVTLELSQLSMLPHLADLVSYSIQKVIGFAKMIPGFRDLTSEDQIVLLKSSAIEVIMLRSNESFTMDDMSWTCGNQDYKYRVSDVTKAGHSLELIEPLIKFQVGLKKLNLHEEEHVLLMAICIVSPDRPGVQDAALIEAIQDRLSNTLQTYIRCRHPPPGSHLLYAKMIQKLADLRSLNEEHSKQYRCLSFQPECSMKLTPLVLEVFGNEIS
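Fluorescence polarization assay measuring small-molecule disruption of VDR binding to the coregulator peptide SRC2-3. Compounds were pin-transferred (23 nl) into the reagent mix and incubated 2 h at room temperature before reading.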
Starred values were filed as active, the others as inactive; ? = inconclusive; . = no result shown; [ ] = dose if it differs, or a comment. Calls follow the shape of the dose curve; as a rule, active = well fitted curve in the direction sought with a large enough effect; inconclusive = small, poorly fitted or top-dose-only effect, or another doubt; inactive = no such curve, though single readings can be large; an effect the other way counts as inactive or inconclusive. Unless noted, % is scaled to controls: 0 for no effect and ±100 for the full control effect; potency is read from the fitted curve at half-maximal effect.

SMILES	Tau fluor counter	Tau fibril FP	Sfp inh	PLK1 PBD inh	Tau ThT inhib	VDR inhibitor
CC1(C)Cc2[nH]c(=S)c(C#N)cc2CO1	5%	-4%	10µM*	17µM*	-14%	?
O=[N+]([O-])c1ccccc1/C=N/n1c(C(F)(F)F)n[nH]c1=S	-5%	-2%	22µM*	27µM*	?	10%
COc1cccc(NC(=O)CN2CCN(S(=O)(=O)c3ccc(C(C)C)cc3)CC2)c1	-15%	-5%	-2%	30µM*	-3%	-1%
Cn1ncc2c(Nc3cccc(Cl)c3)nc(Nc3cccc(Cl)c3)nc21	?	8.9µM*	6%	3%	16%	18%
O=C1S/C(=C\C=C\c2ccco2)C(=O)N1c1ccc(O)cc1	16µM*[quencher]	?	?	-8%	14µM*	-19%
O=C(NCc1cccs1)c1ccc2sc([C@@H]3O[C@H](CO)[C@H](O)[C@H](O)[C@H]3O)nc2c1	.	.	.	2%	.	.
CC1Cc2nc(SCC(=O)N3CCN(c4ccccc4)CC3)n(CCc3ccccc3)c(=O)c2S1 (stereo not drawn)	-20%	2%	45µM*	-4%	?	3%
CC(=O)N1c2ccc(S(=O)(=O)NCCC(=O)NCc3ccc(N(C)C)cc3)cc2CC1C (stereo not drawn)	.	.	7%	11µM*	.	?
N#CCCN1CCN(C(=S)c2ccc(-c3ccc(Cl)c(Cl)c3)o2)CC1	-24%	11%	50µM*	11µM*	?	-11%
CCNc1nc(NC#N)nc(SCC(=O)OCC)n1	0%	-1%	20%	0%	-1%	1%
CSc1cccc(NC(=O)c2nnn(CC(=O)Nc3cc(C)cc(C)c3)c2N)c1	.	.	13%	13µM*	.	?
Oc1ccc(/C=N/Nc2ccc(Cl)nn2)c(O)c1O	.	.	10µM*	17µM*	.	-2%
CN(CC(=O)NCCc1ccccc1)S(=O)(=O)c1ccc(Br)s1	.	.	2%	-14%	.	-11%
COC(=O)Cn1cccc1C(=O)c1ccccc1	-5%	1%	15%	-11%	-2%	6%
Cc1ccccc1-c1nc(CS(=O)CC(=O)NCCc2ccc(Cl)cc2)c(C)o1 (stereo not drawn)	-24%	0%	-7%	19µM*	-10%	-14%
COc1ccc(C(=O)N2C=Cc3ccccc3C2C#N)cc1 (stereo not drawn)	.	.	.	1%	.	.
CCN(CC)c1cc(C)c2cc(NC(=O)/C=C/c3ccc(C)cc3)ccc2n1	16µM*[quencher]	2%	.	.	?	-15%
CCOCCCNC(=S)NCCNc1nc2c(C)cccc2cc1C#N	-8%	-2%	50µM*	-12%	-6%	3%
Cc1ccc2occ(CC(=O)Nc3ccc(S(N)(=O)=O)cc3)c2c1	-6%	-6%	.	.	-2%	2%
COc1ncc2nc(-c3ccc(F)cc3)c(=O)n(Cc3cccs3)c2n1	.	.	11%	.	.	-1%
Cc1noc(C)c1-c1cncnc1NCc1cccnc1	.	.	56µM*	.	.	-3%
CCC(Cc1c(I)cc(I)c(O)c1I)C(=O)O (stereo not drawn)	.	.	56µM*	.	.	32µM*
CC(=O)Nc1ccc(C=NNc2ccc(S(=O)(=O)Nc3ccccc3C(=O)O)cc2[N+](=O)[O-])cc1	.	.	.	21µM*	.	?
COc1cc(C(=O)NCCc2sc(-c3cccc(F)c3)nc2C)cc(OC)c1OC	-17%	-12%	.	.	-12%	7%
CSC1=C(C#N)C(c2ccccc2Cl)C(C(C)=O)=C(C)N1 (stereo not drawn)	-9%	3%	-5%	-9%	-1%	-5%
SMILES	Tau fluor counter	Tau fibril FP	Sfp inh	PLK1 PBD inh	Tau ThT inhib	VDR inhibitor
CCc1nc2ccc(C(=O)Nc3cccc(NS(C)(=O)=O)c3)cn2c1N(C)CCN1CCOCC1	.	.	.	-5%	.	.
CN(C)c1ncc2ncc(=O)n(C)c2n1	.	.	-8%	.	.	-19%
COc1cc(NC(=O)C2CCN(S(=O)(=O)c3c(C)noc3/C=C/c3ccccc3F)CC2)cc(OC)c1OC	?	5%	.	.	3%	5%
S=C1NC2(CCCCC2)NN1c1ccccc1	-11%	-1%	-61%	-2%	?	-5%
O=C(c1ccc(-c2ccc([N+](=O)[O-])cc2)o1)N1CCCCCCC1	.	.	.	24µM*	.	35µM*
CC(=O)c1ccc(OCCCN2CCCCC2)cc1	-3%	-1%	-14%	-3%	0%	15%
Cc1ccc(C)n1-c1ccc(N2CCOCC2)cc1	-8%	-15%	-53%	-8%	8.9µM*	-7%
Cc1ccc(-c2csc(NC(=O)c3cccc(N4C(=O)CCC4=O)c3)n2)o1	-13%	7%	20µM*	-7%	-15%	?
C=CCn1c(CNS(=O)(=O)c2ccc(Br)cc2)n[nH]c1=S	.	.	5%	-3%	.	1%
COc1ccc(/C=C/C(=O)NC2CCN(Cc3ccccc3)CC2)cc1OC	.	.	17%	-5%	.	-5%
CN(C)c1ccc(CC(=O)N2CCCCC2c2cc(C(=O)Nc3cccc(C#N)c3)no2)cc1 (stereo not drawn)	.	.	.	-9%	.	.
C[C@]12O[C@H]1[C@@H](O)C(Br)=C(CO)[C@H]2O	-12%	-10%	-2%	.	-3%	2%
Cc1[nH][nH]c(=O)c1C(c1ccc(F)cc1)c1c(C)[nH][nH]c1=O	.	.	8%	?	.	-19%
Cc1ccccc1NC(=S)NC(NC(=O)c1ccccc1C)C(Cl)(Cl)Cl (stereo not drawn)	-3%	0%	12%	-9%	4%	1%
